Experimental data published in PubChem BioAssay (Tox21).
Where “and” joins values, the source holds several entries; their conditions need not be identical. Equal values may be shown once. Inconclusive results are not listed. Entries that show only a call come without a potency. More than one record can exist for a structure, and the calls need not agree. Calls of active or inactive are those of the source. The call rests on the fitted dose curve; in most records, active means well fitted cell-killing curve with a large enough effect in the repeat runs; inconclusive means weak or mixed curves, or effect the other way; inactive means flat fitted curve, though single readings scatter.

Experiment: qHTS assay to identify small molecule antagonists of the androgen receptor (AR) signaling pathway using the MDA cell line in the presence of 0.5 nM R1881 - cell viability counter screen (AID 1259242); further: nearly all actives have a fitted effect of over 45% in size
Conditions: MDA-kb2 viability, CellTiter-Fluor protease fluorescence, 16 h; series mostly up to 92.4 µM
From the text: U.S. Tox21 Program National Center for Advancing Translational Sciences [NCATS] NIH Chemical Genomics Center [NCGC] U.S. Environmental Protection Agency [EPA] National Institutes of Environmental Health Sciences [NIEHS] National Toxicology Program [NTP] U.S. Food and Drug Administration [FDA] Tox21 Assay Overview: Androgen receptor (AR) is an important member of the nuclear receptor family. Its signaling plays a critical role in AR-dependent prostate cancer and other androgen related diseases. Considerable attention has been given in the past decades to develop methods to study and screen for the environmental chemicals that have the potential to interfere with metabolic homeostasis, reproduction, developmental and behavioral functions. Therefore AR binding assay for screening androgen antagonists can be used to identify potential endocrine disruptors. MDA-kb2 cells (from ATCC, deposited by Wilson et al.) were used to screen for AR inhibitors against Tox21 compound libraries. These cells are human breast carcinoma cells that were stably transfected with a luciferase reporter gene under control of the MMTV promoter that contains response elements for both androgen receptor (AR) and glucocorticoid receptor (GR). The current screening for identification of AR inhibitors against Tox21 libraries used lower concentration of (0.5 nM) R1881 as a stimulator. The cytotoxicity of the Tox21 compound libraries against MDA-kb2 cell line was tested by measuring live-cell protease activity using CellTiter-Fluor assay in the same wells.
Tox21 Assay Protocol Summary: MDA-kb2 cells (cells cultured without CO2) were dispensed at 3,000 cells/well in 4 uL of culture medium into white wall/solid-bottom 1536-well plates (Corning Life Sciences, Corning, NY) using a Multidrop Combi (ThermoFisher Scientific, Waltham, MA) dispenser. After the assay plates were incubated at a 37C and 0% CO2 for 5 hr, 23 nL of compounds dissolved in DMSO, positive controls or DMSO only was transferred to the assay plate by a Pintool station (Kalypsys, San Diego, CA). The transfer of compounds was followed by the addition of 1 uL of 0.5 nM (final concentration) agonist (R1881)/culture medium using a Flying Reagent Dispenser (FRD, Aurora Discovery, San Diego, CA). The plates were incubated at 37C and 0% CO2 for 16 hr. For cytotoxicity assay, 1 uL of CellTiter-Fluor reagent (Promega Corporation, Madison, WI) was added to each well using the FRD and after 30 min incubation at 37C and 0% CO2, The fluorescence intensity was measured using ViewLux plate reader (PerkinElmer, Shelton, CT).
Potency means the concentration at half of the fitted maximal effect.

SMILES | Potency
CC[N+](CC)(CC)CC | inactive
CCCCn1cc[n+](C)c1C | inactive
Cc1cc(-c2ccc(N)c(C)c2)ccc1N | inactive
CCCCCCCCCCCC(=O)O | inactive
O=C(O)c1ccccc1O | inactive
CCC[N+]1(C)CCCC1 | inactive
CCOP(=S)(OCC)Oc1ccc2c(C)c(Cl)c(=O)oc2c1 | inactive
CC(=O)[O][Hg][c]1ccccc1 | 1.92 µM (active) and 6.11 µM (active) and 2.66 µM (active)
CCCC[N+]1(C)CCCCC1 | inactive
CCC(=O)C(CC(C)N(C)C)(c1ccccc1)c1ccccc1 (stereo not given) | inactive
Oc1cccc2cccnc12 | inactive
O=[N+]([O-])c1ccccc1O | inactive
CCCCCCCCCCCCOS(=O)(=O)O | inactive
C[C@]12CCC(=O)C=C1CC[C@@H]1[C@@H]2CC[C@]2(C)C(=O)CC[C@@H]12 | inactive
O=P1(N(CCCl)CCCl)NCCCO1 (stereo not given) | inactive
CCCCCCCCCCCCCC[P+](CCCCCC)(CCCCCC)CCCCCC | 9.73 µM (active) and 13.8 µM (active)
O=c1[nH]c(=O)n(Cl)c(=O)n1Cl | inactive
O=c1nc(O)n(Cl)c(=O)n1Cl | inactive
O=C(O)CC(O)(CC(=O)O)C(=O)O | inactive
Nc1ccc(Cl)cc1 | inactive

SMILES | Potency
Cc1cc(Cl)ccc1N | inactive
COc1ccc(N)cc1 | inactive
CCCCn1cc[n+](C)c1 | inactive
CC(Cl)(Cl)C(=O)O | inactive
CCCCCC[n+]1ccccc1 | inactive
CNC | inactive
O=C(O)CCl | inactive
CC[n+]1ccccc1 | inactive and 30.4 µM (active)
Cc1cc(Cl)ccc1OCC(=O)O | inactive
CN(C)[C@@H]1C(=O)C(C(N)=O)=C(O)[C@@]2(O)C(=O)C3=C(O)c4c(O)cccc4[C@@](C)(O)[C@H]3[C@H](O)[C@@H]12 | inactive
CCCCCCCCCCCCCCCCn1cc[n+](C)c1 | inactive and 34.7 µM (active) and 48.7 µM (active)
COP(=O)(OC)C(O)C(Cl)(Cl)Cl (stereo not given) | inactive
CCCC[n+]1ccc(C)cc1 | inactive
COCC(=O)N(c1c(C)cccc1C)C(C)C(=O)OC (stereo not given) | inactive
CCCn1cc[n+](C)c1 | inactive
CCn1cc[n+](C)c1C | inactive
C[N+](C)(C)Cc1ccccc1 | inactive
CC(=O)O | inactive
CCCC[n+]1cccc(C)c1 | inactive
N#CS | inactive
